Screening data deposited in PubChem by NMMLSC.
Rab7 wt GTP bind = modulators of GTP binding to Rab7, primary screen, biochemical, wildtype, multiplex bead flow cytometry; Rab7 GTPase wild type (dog), Bodipy-FL-GTP binding; GST-Rab7 beads, fluorescent GTP binding; actives lie on both sides; untreated = 100%, excess cold GTP = 0%; GTP binding activity (percent of control), % at 10 µM; hit rate 0.055% among 190,000;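 active = fluorescent GTP binding to Rab7 beads changed by at least 20 points from the 100% baseline, either direction, mostly lower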;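 also: median green fluorescence of bound Bodipy-FL-GTP per Rab7 bead population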
HRas wt GTP bind = modulators of GTP binding to HRas wildtype, primary screen, biochemical, bead-based flow cytometry, multiplex. hit rate 0.14% among 190,000. GTP binding activity, % at 10 µM. GST-Ras wt beads, Bodipy-FL-GTP binding; actives lie on both sides;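 active = GTP binding activity at least 20% away from the 100% baseline, either lowered as inhibitor or raised as activator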
Target sequence (P01112 whole entry, looked up): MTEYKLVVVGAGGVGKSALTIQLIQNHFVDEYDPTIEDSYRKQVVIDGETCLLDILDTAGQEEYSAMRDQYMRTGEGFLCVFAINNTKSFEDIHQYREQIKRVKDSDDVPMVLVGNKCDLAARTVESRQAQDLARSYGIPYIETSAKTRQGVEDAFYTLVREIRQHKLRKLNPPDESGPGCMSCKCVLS
Rab2A wt mod = modulators of GTP binding to Rab2A wildtype, primary screen, biochemical, dog, bead-based flow cytometry, multiplex. GST-Rab2 wt beads, Bodipy-GTP binding. GTP binding activity, % at 10 µM. AID 760, 2007. hit rate 0.19% among 190,000;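 active = GTP binding activity at least 20 points away from 100%, either lowered or raised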
Cdc42 wt GTP = modulators of GTP binding to wildtype Cdc42, primary screen, biochemical, multiplex bead flow cytometry, Bodipy-GTP. Cell division control protein 42 homolog (Homo sapiens), P60953. GST-Cdc42 beads; actives lie on both sides. percent activity (GTP binding), % at 10 µM. hit rate 0.2% among 190,000;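 active = percent activity GTP binding at least 20 points away from the 100% baseline, either down as inhibitor or up as activator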;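 also: median bead fluorescence of bound Bodipy-FL-GTP at 100 nM; below 100% means less GTP binding so inhibitor and above means activator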
Rac1 wt modul = wildtype Rac1 GTP binding modulators, primary screen, biochemical, GST-Rac1 beads, flow cytometry, multiplex. Ras-related C3 botulinum toxin substrate 1 (Homo sapiens), P63000. fluorescent GTP binding; actives lie on both sides; 0 = cold GTP competed, 100 = untreated. GTP binding activity (% of control), % at 10 µM. hit rate 0.27% among 190,000. AID 757, 2007;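 active = GTP binding activity at least 20 points away from the 100% control level, either lower or higher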
Rac1 act GTP bind = GTP binding modulators of activated mutant Rac1, primary screen, biochemical, bead-based flow cytometry, multiplex, fluorescent GTP | Ras-related C3 botulinum toxin substrate 1 (Homo sapiens), P63000 | GST-Rac1 activated beads; actives lie on both sides; 100% means binding = to untreated wells | percent activity (GTP binding), % at 10 µM | hit rate 0.11% among 190,000 | AID 764, 2007;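 active = GTP binding at least 20 percentage points away from the 100% baseline, in either direction, so actives lie on both sides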
Each line names hits and unclear results; the compound was inactive in the other large screens; [ ] = another dose, or the depositor's remark. Rows were chosen to be rich in hits. Some 0.38% of all compounds tested hit in one or more screens of this group.

N#CC1=C(N)Oc2c(c(=O)sc3ccccc23)C1c1cccnc1 (stereo not given)	none
CCn1nc(/C=C/c2ccccc2)nc2c(=O)n(C)c(=O)nc1-2	Cdc42 wt GTP 76.0
CCOCCCn1c(N)c(C(=O)Nc2sc3c(c2C(=O)OC)CCCC3)c2nc3ccccc3nc21	HRas wt GTP bind 72.0, Rab2A wt mod 72.0, Cdc42 wt GTP 72.0
COc1cc(/C=C/C(=O)c2c(O)n(CCc3ccccc3)c(=O)[nH]c2=O)ccc1O	none
Cc1ccc(-n2c(O)c(/C=N/c3ncc(Br)cc3Br)c(=O)[nH]c2=O)cc1	Rac1 wt modul 123.0[activator]
Cc1cccc(-n2c(O)c(C=Nc3ccc(Br)cn3)c(=O)[nH]c2=O)c1	none
Cc1c(N=Nc2c(O)[nH]c(=S)[nH]c2=O)c(=O)n(-c2ccccc2)n1C	none
O=c1[nH]c(=S)[nH]c(O)c1N=Nc1ccc(S(=O)(=O)N2CCc3ccccc32)cc1	Rac1 wt modul 120.0[activator]
